Assays:
Test in all cases: log2 ratio of Biotin-Ahx-Ub-VS probe labelling (fragment/DMSO); higher = less target engagement (more negative = stronger competition), active = hit call of the paper (q ≤ 0.05, log2 ratio ≤ -1)
Details in all cases: compound concentration: 200 uM; treatment time: 3 h
OTUD6B = target: T1, OTUD6B (UniProt Q8N6M0)
T1 sequence (whole entry): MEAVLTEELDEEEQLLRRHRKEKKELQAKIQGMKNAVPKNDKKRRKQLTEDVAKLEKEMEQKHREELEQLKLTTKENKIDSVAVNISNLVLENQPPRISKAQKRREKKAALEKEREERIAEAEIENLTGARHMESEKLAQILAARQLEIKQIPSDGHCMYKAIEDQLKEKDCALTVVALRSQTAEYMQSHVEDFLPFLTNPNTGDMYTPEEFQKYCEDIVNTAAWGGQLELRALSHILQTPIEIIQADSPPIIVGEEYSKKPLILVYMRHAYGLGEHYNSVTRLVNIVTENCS
Summary of the method: (§1)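 HEK293T lysate, 495 µg per sample in Tris/CHAPS/IGEPAL buffer with protease inhibitors, was treated in triplicate with fragment at 200 µM or vehicle for 3 h and then with Biotin-Ahx-Ub-VS at 0.5 µM final for 1 h. Labelled DUBs were NeutrAvidin-enriched, digested with LysC and trypsin, and run by diaPASEF LC-MS/MS. Spectronaut label-free quantities were global-median-normalised, and values are average log2 fragment/vehicle ratios by unpaired t-test on proteins with ≥2 unique peptides.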

OTUD7B = target: T2, OTUD7B (UniProt Q6GQQ9)
T2 sequence (whole entry): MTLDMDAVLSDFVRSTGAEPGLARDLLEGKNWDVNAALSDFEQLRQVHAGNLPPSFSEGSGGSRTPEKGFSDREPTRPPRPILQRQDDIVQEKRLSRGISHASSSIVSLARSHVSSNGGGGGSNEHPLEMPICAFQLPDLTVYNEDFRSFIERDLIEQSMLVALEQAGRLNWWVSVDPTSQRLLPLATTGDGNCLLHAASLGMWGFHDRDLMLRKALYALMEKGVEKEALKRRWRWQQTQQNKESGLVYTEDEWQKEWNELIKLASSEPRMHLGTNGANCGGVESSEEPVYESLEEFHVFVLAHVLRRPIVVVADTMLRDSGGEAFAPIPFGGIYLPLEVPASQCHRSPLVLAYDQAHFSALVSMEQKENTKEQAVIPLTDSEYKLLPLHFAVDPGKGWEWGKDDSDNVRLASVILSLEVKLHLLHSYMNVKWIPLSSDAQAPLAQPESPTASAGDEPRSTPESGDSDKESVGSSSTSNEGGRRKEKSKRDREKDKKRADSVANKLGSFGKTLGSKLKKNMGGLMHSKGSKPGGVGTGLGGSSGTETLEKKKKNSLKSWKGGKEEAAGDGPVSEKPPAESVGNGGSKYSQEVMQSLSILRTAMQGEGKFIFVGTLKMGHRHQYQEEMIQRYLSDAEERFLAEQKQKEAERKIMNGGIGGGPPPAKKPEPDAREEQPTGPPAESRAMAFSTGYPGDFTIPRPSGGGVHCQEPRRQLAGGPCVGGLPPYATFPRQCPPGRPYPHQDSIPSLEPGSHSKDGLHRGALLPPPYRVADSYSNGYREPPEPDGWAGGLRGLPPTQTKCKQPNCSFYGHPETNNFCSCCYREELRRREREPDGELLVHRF
Summary of the method: as §1

PRPF8 = PRPF8 (UniProt Q6P2Q9)
Summary of the method: as §1

PSMD7 = target: T3, PSMD7 (UniProt P51665)
T3 sequence (whole entry): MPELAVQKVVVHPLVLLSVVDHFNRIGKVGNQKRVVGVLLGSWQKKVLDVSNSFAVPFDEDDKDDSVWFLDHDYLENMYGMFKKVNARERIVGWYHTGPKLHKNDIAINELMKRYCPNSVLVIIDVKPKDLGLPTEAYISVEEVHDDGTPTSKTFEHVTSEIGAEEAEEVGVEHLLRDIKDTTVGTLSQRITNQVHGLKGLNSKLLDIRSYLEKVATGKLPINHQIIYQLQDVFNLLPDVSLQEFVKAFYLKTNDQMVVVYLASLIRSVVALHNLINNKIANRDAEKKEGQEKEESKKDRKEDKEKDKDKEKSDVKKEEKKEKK
Summary of the method: as §1

UCHL1 = UCHL1 (UniProt P09936)
Summary of the method: as §1

UCHL3 = target: T4, UCHL3 (UniProt P15374)
T4 sequence (whole entry): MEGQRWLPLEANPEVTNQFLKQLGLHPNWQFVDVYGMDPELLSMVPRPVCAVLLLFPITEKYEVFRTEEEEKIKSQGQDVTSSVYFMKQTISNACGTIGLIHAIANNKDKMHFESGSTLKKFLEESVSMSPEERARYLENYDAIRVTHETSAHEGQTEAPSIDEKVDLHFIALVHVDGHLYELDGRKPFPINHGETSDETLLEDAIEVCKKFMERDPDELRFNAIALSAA
Summary of the method: as §1

UCHL5 = target: T5, UCHL5 (UniProt Q9Y5K5)
T5 sequence (whole entry): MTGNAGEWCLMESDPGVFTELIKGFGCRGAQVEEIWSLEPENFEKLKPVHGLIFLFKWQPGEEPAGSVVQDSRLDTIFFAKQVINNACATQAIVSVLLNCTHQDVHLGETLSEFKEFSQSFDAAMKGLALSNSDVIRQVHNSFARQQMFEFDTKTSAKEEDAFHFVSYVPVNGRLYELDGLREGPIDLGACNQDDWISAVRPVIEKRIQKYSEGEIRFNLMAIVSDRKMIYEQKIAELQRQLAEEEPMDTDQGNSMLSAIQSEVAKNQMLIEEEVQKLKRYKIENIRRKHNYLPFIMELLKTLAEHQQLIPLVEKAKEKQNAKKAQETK
Summary of the method: as §1

USP10 = USP10 (UniProt Q14694)
Summary of the method: as §1

USP15 = target: T6, USP15 (UniProt Q9Y4E8)
T6 sequence (whole entry): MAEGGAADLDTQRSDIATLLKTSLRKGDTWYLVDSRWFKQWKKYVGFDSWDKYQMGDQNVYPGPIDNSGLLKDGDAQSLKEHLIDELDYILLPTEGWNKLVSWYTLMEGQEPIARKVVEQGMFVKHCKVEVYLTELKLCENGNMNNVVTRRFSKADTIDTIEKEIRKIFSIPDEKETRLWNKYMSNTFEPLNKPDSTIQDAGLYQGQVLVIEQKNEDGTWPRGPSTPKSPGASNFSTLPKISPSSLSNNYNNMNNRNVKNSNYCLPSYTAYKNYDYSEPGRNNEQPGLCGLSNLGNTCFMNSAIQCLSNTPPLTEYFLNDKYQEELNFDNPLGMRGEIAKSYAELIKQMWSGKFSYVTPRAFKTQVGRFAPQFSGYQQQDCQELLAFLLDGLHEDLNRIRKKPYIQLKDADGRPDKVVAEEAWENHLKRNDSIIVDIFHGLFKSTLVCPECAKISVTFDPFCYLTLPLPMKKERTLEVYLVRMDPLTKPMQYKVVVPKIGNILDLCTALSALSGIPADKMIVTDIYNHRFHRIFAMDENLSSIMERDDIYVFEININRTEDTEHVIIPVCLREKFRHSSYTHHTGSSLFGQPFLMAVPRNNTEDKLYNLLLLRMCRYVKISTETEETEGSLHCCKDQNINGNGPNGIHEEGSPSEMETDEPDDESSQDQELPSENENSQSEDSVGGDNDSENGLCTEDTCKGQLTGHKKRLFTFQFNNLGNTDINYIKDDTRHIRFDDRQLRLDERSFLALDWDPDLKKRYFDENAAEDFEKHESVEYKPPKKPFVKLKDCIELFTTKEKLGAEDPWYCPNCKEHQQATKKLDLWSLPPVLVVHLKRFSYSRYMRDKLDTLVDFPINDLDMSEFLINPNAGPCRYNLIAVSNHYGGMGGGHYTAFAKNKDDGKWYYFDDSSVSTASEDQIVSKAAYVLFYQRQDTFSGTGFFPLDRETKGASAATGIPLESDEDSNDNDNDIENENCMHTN
Summary of the method: as §1

USP16 = USP16 (UniProt Q9Y5T5)
Summary of the method: as §1

Measured: log2 ratio of Biotin-Ahx-Ub-VS probe labelling

Chain of UCHL1 (P09936 whole entry, looked up): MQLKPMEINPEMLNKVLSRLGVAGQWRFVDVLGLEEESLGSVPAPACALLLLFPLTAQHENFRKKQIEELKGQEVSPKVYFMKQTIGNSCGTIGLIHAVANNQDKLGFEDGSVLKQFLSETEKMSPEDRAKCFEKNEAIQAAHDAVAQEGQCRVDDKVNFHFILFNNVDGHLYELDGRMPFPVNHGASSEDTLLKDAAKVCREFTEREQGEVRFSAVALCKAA
Chain of USP10 (Q14694 whole entry): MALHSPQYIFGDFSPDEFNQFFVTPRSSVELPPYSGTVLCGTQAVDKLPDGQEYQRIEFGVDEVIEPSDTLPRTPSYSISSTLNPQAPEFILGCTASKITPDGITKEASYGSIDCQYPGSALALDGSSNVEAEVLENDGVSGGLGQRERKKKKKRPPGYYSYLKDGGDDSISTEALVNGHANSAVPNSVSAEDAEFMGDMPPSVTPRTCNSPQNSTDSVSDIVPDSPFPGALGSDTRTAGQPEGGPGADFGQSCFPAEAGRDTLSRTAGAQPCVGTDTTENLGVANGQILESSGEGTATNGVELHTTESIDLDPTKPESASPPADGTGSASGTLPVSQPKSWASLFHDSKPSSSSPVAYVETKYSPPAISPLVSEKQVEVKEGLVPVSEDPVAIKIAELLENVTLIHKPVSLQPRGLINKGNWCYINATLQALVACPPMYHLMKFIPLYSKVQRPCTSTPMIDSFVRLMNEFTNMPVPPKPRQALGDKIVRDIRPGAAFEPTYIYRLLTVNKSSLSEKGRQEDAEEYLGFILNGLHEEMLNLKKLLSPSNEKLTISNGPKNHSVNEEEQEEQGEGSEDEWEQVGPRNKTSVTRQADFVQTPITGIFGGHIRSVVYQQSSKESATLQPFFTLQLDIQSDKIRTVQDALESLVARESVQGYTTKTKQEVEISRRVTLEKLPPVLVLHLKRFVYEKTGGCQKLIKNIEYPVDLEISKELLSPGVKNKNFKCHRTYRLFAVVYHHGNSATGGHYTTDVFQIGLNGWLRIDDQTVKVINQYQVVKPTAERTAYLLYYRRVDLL
Chain of USP16 (Q9Y5T5 whole entry, looked up): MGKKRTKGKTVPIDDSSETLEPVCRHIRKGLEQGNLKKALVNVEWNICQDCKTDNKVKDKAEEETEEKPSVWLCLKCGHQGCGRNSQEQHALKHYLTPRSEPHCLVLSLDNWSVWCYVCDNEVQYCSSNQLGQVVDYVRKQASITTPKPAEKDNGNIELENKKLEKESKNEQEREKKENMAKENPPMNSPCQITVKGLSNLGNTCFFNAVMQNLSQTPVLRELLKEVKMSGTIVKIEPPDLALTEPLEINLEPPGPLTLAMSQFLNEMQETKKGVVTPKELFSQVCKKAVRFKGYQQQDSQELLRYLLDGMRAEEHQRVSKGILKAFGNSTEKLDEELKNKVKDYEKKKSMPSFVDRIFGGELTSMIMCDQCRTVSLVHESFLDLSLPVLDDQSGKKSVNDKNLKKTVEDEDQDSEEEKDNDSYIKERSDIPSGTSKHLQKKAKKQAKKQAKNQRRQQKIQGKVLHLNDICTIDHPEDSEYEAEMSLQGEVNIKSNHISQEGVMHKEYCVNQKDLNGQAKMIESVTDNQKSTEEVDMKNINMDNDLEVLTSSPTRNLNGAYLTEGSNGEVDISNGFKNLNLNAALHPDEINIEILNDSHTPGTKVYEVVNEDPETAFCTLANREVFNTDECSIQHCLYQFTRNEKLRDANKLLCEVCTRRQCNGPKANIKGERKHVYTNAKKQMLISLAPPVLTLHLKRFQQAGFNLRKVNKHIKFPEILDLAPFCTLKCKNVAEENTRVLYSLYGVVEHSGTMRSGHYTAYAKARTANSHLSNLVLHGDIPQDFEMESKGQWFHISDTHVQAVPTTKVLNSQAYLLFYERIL

Cc1ccc2nnc(CNC(=O)CCl)n2c1
active: UCHL1 -1
inactive: OTUD6B 0.146 | OTUD7B -0.395 | PRPF8 0.153 | PSMD7 0.238 | UCHL3 0.34 | UCHL5 -0.0479 | USP10 -0.0942 | USP15 -0.0934 | USP16 -0.0611
